LT uptake inh: blocks cellular internalization of anthrax lethal toxin; Potency, µM (top dose mostly 40 µM), inactives show at the highest dose activity change, negative = inhibition, usual class: inhibitors; Cells, anthrax lethal toxin internalization, FRET ratio (460/530); AID 912; actives 0.67% (n = 70,000); also: % is scaled to controls: 0 for no effect and ±100 for the full control effect; nearly all actives have a fitted effect of over 50% in size
SmPrx2 inh: Schistosoma mansoni Prx2 inhibition; S. mansoni Prx2 activity coupled to TGR/GSH (TGR is thioredoxin glutathione reductase), NADPH fluorescence loss, qHTS; Potency, µM; actives 0.07% (n = 65,000)
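Prx2 activity was followed as the loss of NADPH fluorescence (ex 365/em 450 nm), read every 30 sec for 8 min after H2O2 start. The enzyme mix (50 nM Prx2, 25 nM TGR, GSH, NADPH; pH 7.4 phosphate buffer) was incubated with compound for 15 min at room temperature first.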
AmpC nodet inh: inhibitors of E. coli AmpC beta-lactamase without detergent | actives 1.8% (n = 71,000) | AmpC nitrocefin hydrolysis, absorbance 480 nm, no detergent | AID 585 | P00811 | Potency, µM (titrated, usually from 28.7 µM), for the others: top-dose activity change, negative = inhibition; also: % of control where 0% means no effect
Target sequence (P00811 whole entry, looked up): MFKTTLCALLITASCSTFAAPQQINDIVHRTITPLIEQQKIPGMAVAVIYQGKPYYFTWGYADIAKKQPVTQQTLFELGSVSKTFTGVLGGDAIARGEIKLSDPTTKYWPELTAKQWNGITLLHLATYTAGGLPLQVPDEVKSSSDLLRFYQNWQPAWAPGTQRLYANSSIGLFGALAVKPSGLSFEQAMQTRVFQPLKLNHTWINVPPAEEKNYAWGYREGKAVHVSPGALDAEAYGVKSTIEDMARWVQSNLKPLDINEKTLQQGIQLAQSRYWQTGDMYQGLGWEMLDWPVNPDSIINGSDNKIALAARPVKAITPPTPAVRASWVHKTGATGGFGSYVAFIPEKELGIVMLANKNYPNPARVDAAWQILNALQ
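Enzyme, pH 7.0 phosphate. Compound titrations were pre-incubated with AmpC for 15 min at room temperature before nitrocefin (stock 800 uM) addition; product formation was recorded at 480 nm every 20 s for 4 min.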
AmpC det inh: blocks E. coli AmpC beta-lactamase in presence of detergent. P00811. purified AmpC, nitrocefin hydrolysis with detergent. Potency, µM (titrated, usually from 28.7 µM), for the others: at the highest dose activity change, negative = inhibition. actives 0.09% (n = 71,000); active = well fitted curve in the direction sought with a large enough effect; inconclusive = small, poorly fitted or top-dose-only effect; also: % is scaled to controls: 0 for no effect and ±100 for the full control effect
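E. coli AmpC (5.3 nM) in 20 mM phosphate pH 7.0 with 0.01% Triton X-100, preincubated 15 min RT with compound; nitrocefin (2 uL of 800 uM stock) hydrolysis followed by 480 nm absorbance every 20 s over 4 min.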
Active calls of the source: *; ! = not confirmed by another sample; [ ] = dose if it differs, or a comment. Only some compounds are listed: those with a hit (about 2.4% of all), similar ones and a draw of the others. Unless noted, calls follow the shape of the full dose curve. Potency is read from the fitted curve at half-maximal effect.

`O=C(Nc1nc(-c2cccs2)cs1)c1cccc(S(=O)(=O)N2CCCCC2)c1` gave LT uptake inh inconclusive, SmPrx2 inh >57, AmpC nodet inh 7.9µM* and AmpC det inh -3%.
CCn1c2ccccc2c2nnc(SCC(=O)Nc3cc(C)on3)nc21 was read as LT uptake inh 5%, SmPrx2 inh >57, AmpC nodet inh -10% and AmpC det inh -2%.
Screening COc1ccccc1NC(=O)NCCN1C(=O)C2C3C=CC(C3)C2C1=O (stereo not drawn) returned LT uptake inh -1%, SmPrx2 inh >57, AmpC nodet inh 4µM*[single pt active] and AmpC det inh 11%.
`O=C(Cn1cnc2sc(-c3ccccc3)cc2c1=O)NCc1ccco1` gave LT uptake inh -26%, SmPrx2 inh >57, AmpC nodet inh 5µM* and AmpC det inh 18%.
`N#CC1=C(N)SC(N)=C(C#N)C1c1cccc(Oc2ccccc2)c1` gave LT uptake inh inconclusive, AmpC nodet inh 7.9µM* and AmpC det inh 4%.
Screening Cc1ccc(C(=O)Nc2nccs2)cc1S(=O)(=O)N1CCCCC1 returned LT uptake inh -14%, SmPrx2 inh >57, AmpC nodet inh -16% and AmpC det inh -3%.
Screening Cc1cccc(NS(=O)(=O)c2ccc(C)c(C(=O)OCC(=O)Nc3cc(C)on3)c2)c1 returned LT uptake inh inconclusive, SmPrx2 inh >57, AmpC nodet inh 10µM* and AmpC det inh -6%.
For CC(C)CC(=O)N1CCN(Cc2cccc(F)c2)CC1 the results were LT uptake inh -2%, AmpC nodet inh 46% and AmpC det inh 14%.
Cc1nnc(SCCc2ccccc2)[nH]c1=O was read as LT uptake inh 2%, SmPrx2 inh >57, AmpC nodet inh -19% and AmpC det inh 11%.
For Cc1c(C(=O)c2ccc3ccccc3c2)c2cccc3c2n1[C@H](CN1CCOCC1)CO3 the results were LT uptake inh 2µM*, SmPrx2 inh >26, AmpC nodet inh 115% and AmpC det inh -6%.
For O=C(O)COc1ccc(Br)cc1/C=N/O the results were LT uptake inh -25%, SmPrx2 inh >57, AmpC nodet inh -9% and AmpC det inh -3%.
Screening CC1C(=O)CC(c2ccccc2)N(C)C1c1ccccc1 (stereo not drawn) returned LT uptake inh inconclusive, SmPrx2 inh >57, AmpC nodet inh 4µM*[single pt active] and AmpC det inh 14%.
For c1ccc2c(N3CCCCC3)nc(N3CCCC3)nc2c1 the results were LT uptake inh 10µM*, SmPrx2 inh >57, AmpC nodet inh 22% and AmpC det inh -5%.
COC(=O)C(C)Sc1nnc(Cc2cc(=O)[nH]c(=O)[nH]2)n1-c1cc(C)ccc1C (stereo not drawn) was read as LT uptake inh -5%, SmPrx2 inh >57, AmpC nodet inh 2µM* and AmpC det inh 14%.
For O=C(Nc1ccc2nn(-c3ccccc3)nc2c1)c1ccc2c(c1)OCCO2 the results were LT uptake inh inconclusive, AmpC nodet inh -15% and AmpC det inh 6%.
For CN1CSC2=C(C#N)C(c3cccc(OCc4ccccc4)c3)CC(=O)N2C1 (stereo not drawn) the results were LT uptake inh inconclusive, SmPrx2 inh >57, AmpC nodet inh 4µM*[single pt active] and AmpC det inh 13%.
Screening ClC1=C(Cl)C2(Cl)C3C(Cl)C=CC3C1(Cl)C2(Cl)Cl (stereo not drawn) returned LT uptake inh 16µM*, AmpC nodet inh -24% and AmpC det inh 8%.
Cc1cc2nc(SCC(=O)Nc3nonc3C)c3c(c2cc1C)CCCC3 was read as LT uptake inh -17%, SmPrx2 inh >57, AmpC nodet inh 13µM* and AmpC det inh 1%.
Screening CCn1c(SCC#N)nc2c(c1=O)C1(CCCC1)Cc1ccccc1-2 returned LT uptake inh 10µM*, SmPrx2 inh >57, AmpC nodet inh 8% and AmpC det inh 18%.
Cc1cc(C)nc(N2CCCC(C(=O)Nc3ccc4c(c3)OCCO4)C2)n1 (stereo not drawn) was read as LT uptake inh 20%, SmPrx2 inh >57, AmpC nodet inh -1% and AmpC det inh 1%.
For CC(NC(=O)c1noc2c1CCCCC2)c1ccccc1 (stereo not drawn) the results were LT uptake inh 9%, SmPrx2 inh >57, AmpC nodet inh 4µM*[single pt active] and AmpC det inh 11%.
`Cn1c(=O)c2cc(S(=O)(=O)NC(Cc3ccccc3)C(=O)NCc3ccco3)ccc2n(C)c1=O` (stereo not drawn) gave LT uptake inh -4%, SmPrx2 inh >57, AmpC nodet inh 4µM*[single pt active] and AmpC det inh 10%.
For COc1c2ccoc2nc2c(OC)c(OC[C@H](O)C(C)(C)O)ccc12 the results were LT uptake inh 13µM*!, SmPrx2 inh >57, AmpC nodet inh 9% and AmpC det inh -4%.
`O=C(NCCCN1CCOCC1)c1ccc(CS(=O)(=O)c2ccc(Br)cc2)o1` gave LT uptake inh -11%, SmPrx2 inh >57, AmpC nodet inh 4µM*[single pt active] and AmpC det inh 10%.
For CCn1cc(C(=O)NCc2ccc3c(c2)OCO3)c(=O)c2cc(S(=O)(=O)N3CCOCC3)ccc21 the results were LT uptake inh inconclusive, SmPrx2 inh >57, AmpC nodet inh 100% and AmpC det inh -1%.
For CCOC(=O)C1=C(N)Oc2ccc(Br)cc2[C@@H]1[C@@H](C#N)C(=O)OCC the results were LT uptake inh inconclusive, SmPrx2 inh 39*, AmpC nodet inh 0% and AmpC det inh 0%.
For N#Cc1nc(-c2ccccc2F)oc1N1CCCC1 the results were LT uptake inh 4%, SmPrx2 inh >57, AmpC nodet inh 14% and AmpC det inh -4%.
Screening COc1ccccc1S(=O)(=O)Cc1ccc(C(=O)NCc2cccs2)o1 returned SmPrx2 inh >57, AmpC nodet inh -2% and AmpC det inh -9%.
CCn1cc(C(=O)NCCCOC)c(=O)c2cc(S(=O)(=O)N(C)C)ccc21 was read as LT uptake inh -1%, SmPrx2 inh >57, AmpC nodet inh 3.2µM*[single pt active] and AmpC det inh 13%.
`COc1cccc(-c2nc(CS(=O)CC(=O)NC3CCCC3)c(C)o2)c1` (stereo not drawn) gave LT uptake inh 4%, SmPrx2 inh >57, AmpC nodet inh 4µM*[single pt active] and AmpC det inh 8%.
For CCOC(=O)C1CCCN(c2ncnc3c2oc2ccccc23)C1 (stereo not drawn) the results were LT uptake inh 6%, SmPrx2 inh >57, AmpC nodet inh 69% and AmpC det inh -1%.
For c1ccc(-c2cccc(N3CC4(CCNCC4)C3)c2)cc1 the results were LT uptake inh -13%, SmPrx2 inh >57, AmpC nodet inh 70% and AmpC det inh 0%.
Cc1nn(Cc2ccc(Cl)cc2)c(C)c1NC(=O)c1cc(-c2ccco2)on1 was read as LT uptake inh -18%, SmPrx2 inh >57, AmpC nodet inh 25% and AmpC det inh -6%.
Fc1ccc(C2CC(c3ccccc3)n3ncnc3N2)cc1 (stereo not drawn) was read as LT uptake inh -30%, SmPrx2 inh >57, AmpC nodet inh 20% and AmpC det inh -5%.
`CCCn1ncc(C(=O)O)c1C` gave LT uptake inh -2%, SmPrx2 inh >57, AmpC nodet inh -16% and AmpC det inh 1%.
